# This is one part of a sample in which hits are shown more often than they occur.
# UbGFP stabilizer: ubiquitin-GFP accumulation via proteasome inhibition. Ubiquitin-GFP reporter cells, proteasome inhibition, GFP fluorescence; response scale: untreated = 0%, 10 µM MG-132 = 100%. Potency, µM (series often up to 45.9 µM), for the others: at the top dose activation (GFP accumulation), most hits filed as activators. 67,000 tested, under 10 active. AID 526; active means well fitted activation curve with a large enough effect, not every such curve was filed as active; inconclusive means small, poorly fitted or top-dose-only effect, or another doubt; inactive means no such curve, though single readings can be large or run the other way
#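 U2OS cells expressing ubiquitin(G76V)-GFP, seeded overnight in 0.5% FBS medium, then treated 4 hr at 37 C across 46 uM to 2.9 nM. GFP-positive cells counted by laser cytometry (488 ex/515 em); %activity scaled between basal and 10 uM MG-132.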
# Casp7 inh: blocks human caspase-7 allosterically or competitively | recombinant caspase-7, Ac-DEVD-AFC fluorescence rate | Potency, µM (top dose mostly 57.5 µM), for the others: at the top dose activity change, negative = inhibition, usual class: inhibitors | actives 0.02% (n = 75,000); active means well fitted inhibition curve with a large enough effect in the main read-out, with a control signal flat, not every such curve was filed as active; inconclusive means small, poorly fitted or top-dose-only effect, or a change in a side signal; further: % of control where 0% means no effect
# 15-hLO-2 inh: 15-hLO-2 (ALOX15B) enzyme inhibition. purified 15hLO-2, xylenol orange hydroperoxide absorbance. actives 0.56% (n = 110,000). O15296. Potency, µM (series often up to 57.1 µM), for inactives: at the highest dose activity change, negative = inhibition, hits mostly inhibitors; further: on the % scale 0 is the no-effect control and ±100 the full control effect; nearly all actives have a fitted effect of over 60% in size
#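 Purified human 15hLO-2 (50 nM) preincubated 15 min with compound, then 45 uM arachidonic acid for 90 min at RT in 25 mM Hepes pH 7.5, 0.01% Triton X-100. Hydroperoxide detected by Fe-xylenol orange; 573/405 nm absorbance ratio.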
# USP2a inh: inhibitors of human ubiquitin-specific protease USP2a; O75604; actives 0.1% (n = 60,000); USP2a enzymatic assay, qHTS inhibition; Potency, µM (top dose mostly 38.3 µM), for the others: at the highest dose activity change, negative = inhibition, usual class: inhibitors; AID 927; further: nearly all actives have a fitted effect of over 60% in size
# Target sequence (O75604 whole entry, looked up): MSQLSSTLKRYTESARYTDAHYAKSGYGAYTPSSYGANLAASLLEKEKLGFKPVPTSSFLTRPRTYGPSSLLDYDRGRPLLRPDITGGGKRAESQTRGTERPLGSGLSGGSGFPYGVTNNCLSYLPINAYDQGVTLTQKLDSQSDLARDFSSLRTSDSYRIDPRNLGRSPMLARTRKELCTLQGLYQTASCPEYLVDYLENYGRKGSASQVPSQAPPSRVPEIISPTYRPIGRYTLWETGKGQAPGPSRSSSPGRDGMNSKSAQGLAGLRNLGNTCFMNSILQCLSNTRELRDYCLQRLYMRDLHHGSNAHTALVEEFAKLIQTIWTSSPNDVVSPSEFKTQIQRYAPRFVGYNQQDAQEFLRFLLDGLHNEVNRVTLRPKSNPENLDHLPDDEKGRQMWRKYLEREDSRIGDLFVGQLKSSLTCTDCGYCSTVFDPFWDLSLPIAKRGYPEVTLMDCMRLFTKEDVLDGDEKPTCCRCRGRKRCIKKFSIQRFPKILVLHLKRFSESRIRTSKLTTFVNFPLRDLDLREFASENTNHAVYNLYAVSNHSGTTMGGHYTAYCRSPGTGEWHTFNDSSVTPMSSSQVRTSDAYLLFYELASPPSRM
#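 Coupled readout: USP2-cleaved Ub-PLA2 (20nM final) turns over NBD C6-HPC (20uM final), Ex 460nm/Em 535nm after 2.5 h, time-zero read flagging artifacts. Enzyme (20nM final, pH 8.0 Tris) given 30 min RT with compound first; NEM defines full inhibition.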
# 15-hLO inh: inhibitors of human 15-lipoxygenase (ALOX15). Potency, µM (titrated, usually from 57.1 µM), for inactives: top-dose activity change, negative = inhibition, actives largely listed as inhibitors. actives 1.4% (n = 74,000). AID 887. purified 15hLO-1, xylenol orange hydroperoxide absorbance. P16050; further: on the % scale 0 is the no-effect control and ±100 the full control effect; nearly all actives have a fitted effect of over 55% in size
#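 Readout: Fe(III)-xylenol orange absorbance, 573-to-405 nm ratio as reaction progress. Enzyme 40 nM purified human 15hLO-1, substrate 50 uM arachidonic acid, 6 min RT after 15 min compound preincubation; Hepes pH 7.5 buffer with Triton X-100.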
# Casp1 inh: blocks human caspase-1 allosterically or competitively. Caspase-1 enzyme, Ac-WEHD-AFC fluorogenic rate. Potency, µM (series often up to 57.5 µM), for the others: at the highest dose activity change, negative = inhibition, most hits filed as inhibitors. actives 0.03% (n = 75,000). AID 900;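 further: plate controls were vehicle for no effect and no substrate for full effect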
# * hit, by the source's call; ? = inconclusive; / = no result shown; [ ] = dose if it differs, or a comment. Unless noted, the call rests on the fitted dose curve; in most records, active means well fitted curve in the direction sought with a large enough effect; inconclusive means small, poorly fitted or top-dose-only effect, or another doubt; inactive means no such curve, though single readings can be large; an effect the other way counts as inactive or inconclusive. Potency means the concentration at half of the fitted maximal effect.
SMILES,UbGFP stabilizer,Casp7 inh,15-hLO-2 inh,USP2a inh,15-hLO inh,Casp1 inh
CCOC(=O)NC1(NC2CCCCC2)Oc2ccccc2O1,-1%,8%,-20%,-14%,25µM*,1%
N#CC1=C2SCN(Cc3ccccc3)CN2C(=O)CC1c1ccc2c(c1)OCO2 (configuration not stated),3%,-16%,?,40%,13µM*,?
O=C1NCCCC2c3cc(O)c4ccccc4c3OC12N1CCCCC1 (configuration not stated),11%,?,?,34%,?,32µM*
CCSc1ccccc1C(=O)Nc1cc(C)on1,-1%,2%,-9%,-4%,13µM*,-2%
c1cncc(-c2ccc3ncnc(NC4CCNCC4)c3c2)c1,-3%,-3%,4%,8%,11%,-1%
Nc1c(Cl)cc(Cl)cc1Cl,/,-1%,4%,/,4%,-6%
Cc1nc(NC2CCCCC2)c2nc(-c3ccccc3)n(CCCN3CCOCC3)c2n1,7%,-1%,13%,/,32µM*,0%
COc1ccc(C2CC(=O)N3CN(c4ccc(C)c(Cl)c4)CSC3=C2C#N)cc1 (configuration not stated),-9%,-3%,16µM*,/,?,-3%
O=c1c(O)c(-c2cc(O)c(O)c(O)c2)oc2cc(O)cc(O)c12,1%,-7%,?,85%[17.1 µM],2.5µM*,-5%
Cc1c(C(C)(C)C)c(C=S)n2ccccc12,/,/,16µM*,/,/,/
O=C(O)Cn1c(=O)oc2cc(S(=O)(=O)N3CCOCC3)ccc21,21%,1%,/,/,-4%,-2%
NC(=S)NCCC[C@@H](N)C(=O)O,-6%,-3%,-8%,-6%,-28%,3%
COc1ccccc1-c1nccc(NCc2cnc(C)cn2)n1,3%,1%,?,-15%,16µM*,-1%
CN1CCN(C(=O)CSc2nc(-c3ccncc3)ccc2C#N)CC1,/,/,-9%,/,/,/
COc1ccc2nc(-c3ccco3)c(-c3ccco3)nc2c1,/,/,-1%,/,/,/
CC(C)(C)[C@@]1(O)CCN2C[C@@H]3c4ccccc4CCc4cccc(c43)[C@@H]2C1,3%,1%,41%,22%,-14%,5%
Cc1ccc(C2C(C#N)=C(N)Oc3cc4c(cc32)OCO4)cc1 (configuration not stated),-2%,-19%,-8%,5%,?,?
Oc1ccc(N2CCN(C(c3cccs3)c3nnnn3CCc3ccccc3)CC2)cc1 (configuration not stated),0%,-5%,?,26%,3.2µM*,-2%
O=c1ccc2ccc(O)c(O)c2o1,4%,1%,?,3%,25µM*,2%
CN(C)CCN(Cc1ccccc1)S(=O)(=O)c1cccc2cccnc12,-4%,1%,/,/,-6%,1%
CCCCCCCCCCCCC/C=C\[C@H](O)[C@H](N)CO,-2%,/,/,/,/,/
CC(C)(C)c1c2c(c(C(C)(C)C)c3c1OCN(Cc1ccccc1)C3)OCN(Cc1ccccc1)C2,-5%[9.17 µM],-7%[11.5 µM],-2%[11.4 µM],/,?,2%[11.5 µM]
C[C@@H](/C=C\c1cccc(Oc2ccc(F)cc2)c1)N(O)C(N)=O,0%,-6%,-23%,4%,10µM*,3%
O=C(CC1N=C2c3ccccc3N=C(SCc3ccc(Cl)cc3)N2C1=O)NCc1ccco1 (configuration not stated),-7%,-23%,-17%,42%,25µM*,-10%
N#Cc1cc(-c2ccccc2)nn1-c1ccccc1,-3%,-1%,13%[2.29 µM],-24%,16µM*,-2%
SMILES,UbGFP stabilizer,Casp7 inh,15-hLO-2 inh,USP2a inh,15-hLO inh,Casp1 inh
O=S(=O)(O)c1ccc(NN(c2c(O)ccc3ccccc23)S(=O)(=O)O)cc1,-4%[9.17 µM],-3%[11.5 µM],-13%[11.4 µM],/,22%[11.4 µM],5%[11.5 µM]
CCOc1cc(-c2cc(-c3ccccc3)nc(N)c2C#N)ccc1O,/,/,-19%,/,/,/
CC(C)=CCC/C(C)=C/CC/C(C)=C/CO,/,-2%,4%,1%,?,0%
O=C(O)c1ccccc1NS(=O)(=O)c1ccc(F)c(Cl)c1,/,0%,/,/,0%,-1%
CCCCCCCC/C=C\CCCCCCCC(=O)NCCc1ccc(O)c(O)c1,0%,-3%,?,-15%,4µM*,0%
NC(=O)c1c(NC(=O)CSc2nnc(-c3ccco3)n2-c2ccccc2)sc2c1CCC2,-1%,-23%,?,21%,25µM*,-5%
CCc1cccc2c3c([nH]c12)[C@](CC)(CC(=O)O)OCC3,-1%,/,/,/,/,/
CC1=CC(C)(C)Nc2ccc(OC(=O)C(Cc3ccccc3)N3C(=O)c4ccccc4C3=O)cc21 (configuration not stated),/,/,-3%,/,/,/
CC1CCC2C(=O)N3C(CCC(C)C3c3ccc(-c4ccco4)cc3)C(=O)N2C1c1ccc(-c2ccco2)cc1 (configuration not stated),/,-18%[11.5 µM],/,/,2.5µM*,0%[11.5 µM]
N=C1Sc2ccccc2C2=NCCCN12,3%,0%,13µM*,-4%,?,1%
O=C1N=C(c2ccccc2)S/C1=C\c1cccs1,/,/,10µM*,/,/,/
COc1ccc(N2CCN(c3nc(=S)n(-c4ccccc4)c(C)c3C(C)=O)CC2)cc1,6%,-30%,-4%,36%,16µM*,-10%
O=C1C(Cl)=C(N2CCOCC2)C(=O)N1c1cccc(Cl)c1,-2%[9.17 µM],-6%,15%,-3%[7.66 µM],4µM*,-8%
COCCCn1c(-c2ccco2)nc2ccccc2c1=O,-17%,1%,-8%,-2%,2%,1%
N#C/C(=C\c1ccc(O)c(O)c1)C(=O)Nc1ccccc1,-8%,-2%,?,-20%,3.2µM*,-5%
CC(=O)c1ccc(N(C)C)cc1,/,/,1%,/,/,/
C[C@H](NCCC(c1ccccc1)c1ccccc1)c1ccccc1,11%[20.5 µM],1%[25.7 µM],59%[25.6 µM],-4%[17.1 µM],-9%[25.6 µM],-2%[25.7 µM]
COc1ccc(N2Cc3cccc(C(=O)NC(C)CCc4ccco4)c3C2=O)cc1 (configuration not stated),0%,-21%,-28%,/,20µM*,-5%
O=c1[nH]c2c(cc1CNCCN1CCOCC1)c(-c1cccc(F)c1)nn2-c1ccccc1,-2%,/,35%,13%,0.032µM*,0%
CCOC(=O)c1c(NC(=O)CSc2nnc(-c3ccccc3)n2CC)sc(C(C)=O)c1C,1%,-6%,-7%,?,-15%,-5%
N#CC1=C(N)C(C#N)(C#N)C(c2cccnc2)C2CCCC=C12 (configuration not stated),4%,?,-7%,12%,25µM*,/
COc1cccc(/C=N/n2c(N)c(S(=O)(=O)c3cccs3)c3nc4ccccc4nc32)c1OC,/,/,-10%,/,/,/

# From PubChem BioAssay
